Experimental data reported in PubChem BioAssay (EPA / NIEHS).
Records with an inconclusive call do not appear. The source made the active and inactive calls. How the source made its calls, unless noted: active means hit-call score of the fitted dose curve at least 0.9, where 1 is the maximum; inactive means score below 0.9.

Key:
[1] = read-out: Interleukin-8 (IL8), CXCL8 (gene 3576); experiment: BSK_3C_IL8: BioMAP Diversity Plus: 3C Assay for Interleukin-8 (IL8) Biomarker Activity (AID 2283020); conditions: primary human endothelial cells (HUVEC); actives raise or lower the signal
Method in brief: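 IL-8 was measured by ELISA in HUVEC cultures 24 h after chemical dosing, with gain or loss of signal fitted relative to DMSO. Parallel SRB total-protein staining tracked overt cytotoxicity.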

[2] = read-out: Monokine induced gamma interferon (MIG), CXCL9 (gene 4283); experiment: BSK_3C_MIG: BioMAP Diversity Plus: 3C Assay for Monokine induced gamma interferon (MIG) Biomarker Activity (AID 2283021); conditions: primary human endothelial cells (HUVEC); actives raise or lower the signal
Method in brief: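 ELISA measurement of MIG in human umbilical vein endothelial cells 24 h after treatment. Cytotoxicity tracked by SRB staining in parallel cultures; gain or loss of signal fitted relative to DMSO.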

[3] = BSK_3C_SRB: Viability Assessment in the BioMAP Diversity Plus: 3C Assay (AID 2283023); conditions: primary human endothelial cells (HUVEC);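 further: fitted both ways against DMSO so a hit may be signal rise or drop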
Method in brief: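 Cytotoxicity readout in parallel HUVEC 3C cultures: after 24 h compound exposure, cells fixed with 10% TCA, stained with 0.1% SRB and read at 560 nm. Gain or loss relative to DMSO fitted.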

[4] = read-out: Matrix Metallopeptidase 1 (MMP1), MMP1 (gene 4312); experiment: BSK_BE3C_MMP1: BioMAP Diversity Plus: BE3C Assay for Matrix Metallopeptidase 1 (MMP1) Biomarker Activity (AID 2283024); conditions: primary human bronchial epithelial cells; actives raise or lower the signal
Method in brief: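 ELISA measurement of MMP-1 after 24 h compound exposure of primary human bronchial epithelial cells. Changes in either direction fitted relative to DMSO; parallel SRB staining checked overt cytotoxicity.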

[5] = BSK_3C_Vis: BioMAP Diversity Plus: 3C Assay for Morphology Visualization (AID 2283025); conditions: primary human endothelial cells (HUVEC);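 further: fitted both ways so gain or loss versus DMSO counts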;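 on AC50: light microscopy image of cell morphology used as background control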
Method in brief: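 Light-microscopy visualization of HUVEC cultures at 24 h post-treatment, with DMSO as baseline for bidirectional fitting.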

[6] = read-out: Pselectin, SELP (gene 6403); experiment: BSK_4H_Pselectin: BioMAP Diversity Plus: 4H Assay for Pselectin Biomarker Activity (AID 2283026); conditions: primary human endothelial cells (HUVEC); actives raise or lower the signal
Method in brief: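 ELISA of surface P-selectin on HUVEC, 24 h after dosing, with parallel SRB staining (0.1% after 10% TCA fixation, 560 nm) for overt cytotoxicity. Activity fitted in both directions relative to DMSO.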

[7] = BSK_4H_SRB: Viability Assessment in the BioMAP Diversity Plus: 4H Assay (AID 2283027); conditions: primary human endothelial cells (HUVEC);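 further: cells exposed to compound for 24 h before staining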;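 on AC50: curves fitted both ways versus DMSO so AC50 may be loss or gain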
Method in brief: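 HUVEC, 24 h post-dose; 10% TCA fix, 0.1% SRB stain, A560 nm. Total protein = overt cytotoxicity, parallel to biomarker read. Bidirectional fit vs DMSO baseline.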

[8] = BSK_BE3C_SRB: Viability Assessment in the BioMAP Diversity Plus: BE3C Assay (AID 2283028); conditions: primary human bronchial epithelial cells
Method in brief: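 Cytotoxicity read-out: SRB (0.1%) staining of TCA-fixed (10%) human lung bronchial epithelial cells, absorbance 560 nm, 24 h post-dosing. Curves fitted both directions relative to DMSO.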

[9] = read-out: Thrombomodulin, THBD (gene 7056); experiment: BSK_3C_Thrombomodulin: BioMAP Diversity Plus: 3C Assay for Thrombomodulin Biomarker Activity (AID 2283029); conditions: primary human endothelial cells (HUVEC); actives raise or lower the signal
Method in brief: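 ELISA measurement of thrombomodulin on HUVEC surface 24 h after chemical dosing; activity fitted in both directions relative to DMSO vehicle.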

[10] = target: human Vitamin D Receptor (VDR), VDR (gene 7421) (UniProt P11473); experiment: ATG_VDR_TRANS: Attagene TRANS-FACTORIAL HepG2 Assay for human Vitamin D Receptor (VDR) (AID 2283022; active means hit-call score of the fitted dose curve at least 0.9, where 1 is the maximum)
Method in brief: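 Transactivation by an exogenous VDR-Gal4 chimera in transiently transfected HepG2 cells was measured as reporter transcript level 24 hours after chemical treatment. RT-PCR products were analysed by capillary electrophoresis and fitted in the positive direction relative to DMSO.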

Measured: AC50

Sequence of human Vitamin D Receptor (VDR), VDR (gene 7421) (P11473 whole entry, looked up, the tested form may be a part): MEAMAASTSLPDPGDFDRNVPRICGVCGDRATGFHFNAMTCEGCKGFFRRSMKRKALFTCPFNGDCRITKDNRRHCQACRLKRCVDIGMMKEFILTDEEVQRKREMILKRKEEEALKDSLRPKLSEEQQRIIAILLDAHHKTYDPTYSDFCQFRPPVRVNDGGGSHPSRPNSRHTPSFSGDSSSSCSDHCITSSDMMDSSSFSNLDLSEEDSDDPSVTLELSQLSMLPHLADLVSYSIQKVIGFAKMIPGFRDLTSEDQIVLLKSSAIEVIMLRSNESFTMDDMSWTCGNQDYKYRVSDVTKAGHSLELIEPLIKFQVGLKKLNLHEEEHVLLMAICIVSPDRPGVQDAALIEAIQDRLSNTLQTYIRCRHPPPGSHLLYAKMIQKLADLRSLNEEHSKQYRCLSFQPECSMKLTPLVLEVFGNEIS

O=C1CCCCCCCCCCCN1
not listed: [10]
inactive: all other assays above

O=C(Oc1ccccc1)c1ccccc1C(=O)Oc1ccccc1
active: [3] 20 µM
not listed: [10]
inactive: all other assays above

COc1ccc(C(=O)c2ccccc2)c(O)c1
active: [3] 4.55 µM
not listed: [10]
inactive: all other assays above

CCCCC(CC)COS(=O)(=O)O (centres undefined)
inactive: [10]

CC(C)c1cccc(C(C)C)c1N
active: [5] 37.5 µM | [7] 33.5 µM
not listed: [10]
inactive: all other assays above

O=C(O)CC(C(=O)O)S(=O)(=O)O (centres undefined)
inactive: [10]

CC(=O)CCC1=C(C)CCCC1(C)C
inactive: [10]

CCN1CCCC1=O
inactive: [10]

CC=C(C)C=CC=C(C)C
active: [9] 3.97 µM
not listed: [10]
inactive: all other assays above

CC(C)C(=O)OCCc1ccccc1
not listed: [5] | [10]
inactive: all other assays above

CCOC(=O)/C=C\C(=O)OCC
not listed: [10]
inactive: all other assays above

CCCCCCCCCC[N+](C)(CCCCCCCCCC)CCC[Si](OC)(OC)OC
inactive: [10]

CN1CCN(C)CC1
inactive: [10]

CC1=CC=C(C(C)C)CC1
not listed: [10]
inactive: all other assays above

O=C(Cl)c1c(Cl)c(Cl)c(C(=O)Cl)c(Cl)c1Cl
not listed: [10]
inactive: all other assays above

CCOC(=O)C1=NN(c2ccc(Cl)cc2Cl)C(C)(C(=O)OCC)C1 (centres undefined)
active: [3] 20 µM | [5] 37.5 µM | [7] 12.4 µM
not listed: [10]
inactive: all other assays above

CC=C(C)C(C)=O
active: [4] 0.419 µM
not listed: [10]
inactive: all other assays above

CC(C)CCCCCOC(=O)CS
not listed: [10]
inactive: all other assays above

CCN1CN(CC)CN(CC)C1
active: [4] 0.112 µM
not listed: [10]
inactive: all other assays above

CCCC(C)C(=O)OCC (centres undefined)
not listed: [5] | [10]
inactive: all other assays above

CCCCCCC=O
not listed: [10]
inactive: all other assays above
